Test [1] has as its target MAP kinase-activated protein kinase 2 (Homo sapiens) (UniProt P49137). As to conditions: at 10 µM.
Test [2] deals with MAP kinase-activated protein kinase 3 (Homo sapiens) (UniProt Q16644). The note with it: at 10 µM.
Test [3] concerns the target Serine/threonine-protein kinase MARK1 (Homo sapiens) (UniProt Q9P0L2). As to conditions: at 1 µM.
Test [4] has the same target. As to conditions: at 10 µM.
In test [5] the target is Dual specificity mitogen-activated protein kinase kinase 1 (Homo sapiens) (UniProt Q02750). The note with it: at 1 µM.
Sequence of Dual specificity mitogen-activated protein kinase kinase 1 (Homo sapiens) (Q02750 whole entry): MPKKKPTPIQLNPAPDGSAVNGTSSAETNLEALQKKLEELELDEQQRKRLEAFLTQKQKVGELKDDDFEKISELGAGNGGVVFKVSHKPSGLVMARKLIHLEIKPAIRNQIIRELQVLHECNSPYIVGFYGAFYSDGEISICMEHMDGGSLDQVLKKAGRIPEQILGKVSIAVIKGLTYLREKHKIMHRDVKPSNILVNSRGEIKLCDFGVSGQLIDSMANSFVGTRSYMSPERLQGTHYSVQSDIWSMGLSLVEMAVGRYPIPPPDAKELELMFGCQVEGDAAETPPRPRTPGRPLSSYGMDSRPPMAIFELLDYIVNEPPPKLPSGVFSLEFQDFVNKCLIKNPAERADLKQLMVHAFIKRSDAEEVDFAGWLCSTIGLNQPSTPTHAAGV
For test [6] the target is unchanged. As to conditions: at 10 µM.
The target in test [7] is Maternal embryonic leucine zipper kinase (Homo sapiens) (UniProt Q14680). As to conditions: at 1 µM.
Sequence of Maternal embryonic leucine zipper kinase (Homo sapiens) (Q14680 whole entry, looked up): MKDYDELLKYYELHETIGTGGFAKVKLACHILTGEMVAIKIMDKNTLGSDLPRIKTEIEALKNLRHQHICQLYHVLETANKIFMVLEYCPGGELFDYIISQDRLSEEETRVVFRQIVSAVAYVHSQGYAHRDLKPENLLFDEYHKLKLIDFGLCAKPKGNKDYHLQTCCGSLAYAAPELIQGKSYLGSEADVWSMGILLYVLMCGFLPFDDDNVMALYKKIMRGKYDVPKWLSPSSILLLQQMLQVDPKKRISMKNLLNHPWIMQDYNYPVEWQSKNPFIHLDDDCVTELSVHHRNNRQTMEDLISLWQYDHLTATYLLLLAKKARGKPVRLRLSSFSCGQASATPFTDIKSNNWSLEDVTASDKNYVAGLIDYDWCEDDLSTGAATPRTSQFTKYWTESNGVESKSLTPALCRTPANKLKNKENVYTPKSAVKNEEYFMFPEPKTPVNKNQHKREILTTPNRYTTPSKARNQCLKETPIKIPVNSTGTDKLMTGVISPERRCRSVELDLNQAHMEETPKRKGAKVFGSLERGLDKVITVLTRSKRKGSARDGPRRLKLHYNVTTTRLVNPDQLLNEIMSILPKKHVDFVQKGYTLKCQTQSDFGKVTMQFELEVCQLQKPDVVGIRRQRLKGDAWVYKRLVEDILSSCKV
The target is the same in test [8]. The note with it: at 10 µM.
For test [9], the target named is Misshapen-like kinase 1 (Homo sapiens) (UniProt Q8N4C8). The note with it: at 1 µM.
Sequence of Misshapen-like kinase 1 (Homo sapiens) (Q8N4C8 whole entry, looked up): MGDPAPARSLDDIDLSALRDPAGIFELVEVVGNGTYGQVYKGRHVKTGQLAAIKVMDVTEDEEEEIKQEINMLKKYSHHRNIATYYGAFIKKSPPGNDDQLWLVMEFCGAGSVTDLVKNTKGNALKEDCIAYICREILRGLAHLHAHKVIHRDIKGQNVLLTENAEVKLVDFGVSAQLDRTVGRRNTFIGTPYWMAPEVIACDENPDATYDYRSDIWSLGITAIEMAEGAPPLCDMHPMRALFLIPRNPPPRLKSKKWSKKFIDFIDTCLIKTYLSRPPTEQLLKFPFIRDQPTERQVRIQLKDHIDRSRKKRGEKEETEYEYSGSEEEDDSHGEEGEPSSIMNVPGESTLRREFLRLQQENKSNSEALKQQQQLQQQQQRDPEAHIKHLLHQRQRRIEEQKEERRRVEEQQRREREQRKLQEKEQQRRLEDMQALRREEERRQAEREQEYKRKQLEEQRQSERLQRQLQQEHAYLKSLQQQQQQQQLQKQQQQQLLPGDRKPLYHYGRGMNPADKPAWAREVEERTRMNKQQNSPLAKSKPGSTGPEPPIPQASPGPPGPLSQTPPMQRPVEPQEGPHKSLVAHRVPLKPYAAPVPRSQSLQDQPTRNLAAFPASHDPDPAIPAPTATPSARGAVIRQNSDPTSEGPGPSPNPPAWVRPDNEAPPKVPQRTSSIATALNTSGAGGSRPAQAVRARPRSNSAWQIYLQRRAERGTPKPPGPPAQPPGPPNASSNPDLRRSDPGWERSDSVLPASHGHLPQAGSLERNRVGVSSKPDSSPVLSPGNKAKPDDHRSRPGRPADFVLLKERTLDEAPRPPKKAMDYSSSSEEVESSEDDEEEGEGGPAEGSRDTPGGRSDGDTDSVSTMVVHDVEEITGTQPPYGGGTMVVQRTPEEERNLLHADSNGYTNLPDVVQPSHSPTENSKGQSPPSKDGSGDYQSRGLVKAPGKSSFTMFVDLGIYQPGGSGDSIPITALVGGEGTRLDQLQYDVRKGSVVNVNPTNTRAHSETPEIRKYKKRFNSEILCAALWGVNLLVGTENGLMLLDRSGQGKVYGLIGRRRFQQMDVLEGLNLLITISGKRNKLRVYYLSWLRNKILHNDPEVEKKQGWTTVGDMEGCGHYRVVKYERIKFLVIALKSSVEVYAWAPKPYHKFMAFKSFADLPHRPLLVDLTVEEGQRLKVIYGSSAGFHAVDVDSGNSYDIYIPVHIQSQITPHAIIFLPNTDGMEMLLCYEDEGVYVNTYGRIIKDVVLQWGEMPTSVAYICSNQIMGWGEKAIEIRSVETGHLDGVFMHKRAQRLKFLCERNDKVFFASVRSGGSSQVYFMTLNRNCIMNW
The target is the same in test [10]. As to conditions: at 10 µM.
The target of test [11] is T1, Dual specificity mitogen-activated protein kinase kinase 6 (Homo sapiens) (UniProt P52564).
T1 sequence (whole entry): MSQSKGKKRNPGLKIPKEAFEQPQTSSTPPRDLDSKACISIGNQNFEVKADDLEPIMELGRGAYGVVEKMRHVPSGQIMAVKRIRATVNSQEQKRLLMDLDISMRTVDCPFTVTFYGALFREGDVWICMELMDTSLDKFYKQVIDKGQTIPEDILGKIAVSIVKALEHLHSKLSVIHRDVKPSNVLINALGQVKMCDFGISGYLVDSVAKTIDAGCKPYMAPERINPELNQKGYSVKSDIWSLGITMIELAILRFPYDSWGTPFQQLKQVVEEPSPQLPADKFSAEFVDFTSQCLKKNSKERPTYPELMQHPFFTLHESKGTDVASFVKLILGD
The note with it: at 1 µM.

Test [12] concerns the target T1, Dual specificity mitogen-activated protein kinase kinase 6 (Homo sapiens). The note with it: at 10 µM.
In test [13] the target is T2, Dual specificity mitogen-activated protein kinase kinase 7 (Homo sapiens) (UniProt O14733).
T2 sequence (whole entry): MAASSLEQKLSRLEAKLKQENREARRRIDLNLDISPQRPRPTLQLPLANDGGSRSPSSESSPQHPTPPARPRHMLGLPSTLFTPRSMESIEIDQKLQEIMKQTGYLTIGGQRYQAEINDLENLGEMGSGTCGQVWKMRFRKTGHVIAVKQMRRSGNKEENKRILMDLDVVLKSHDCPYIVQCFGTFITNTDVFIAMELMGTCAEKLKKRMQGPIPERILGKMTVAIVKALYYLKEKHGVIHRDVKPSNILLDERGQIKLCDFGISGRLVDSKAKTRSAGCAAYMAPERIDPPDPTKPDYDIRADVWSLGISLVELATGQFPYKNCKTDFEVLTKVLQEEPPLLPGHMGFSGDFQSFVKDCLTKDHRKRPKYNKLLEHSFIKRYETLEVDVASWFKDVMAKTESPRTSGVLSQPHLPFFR
As to conditions: at 1 µM.

In test [14] the target is T2, Dual specificity mitogen-activated protein kinase kinase 7 (Homo sapiens). The note with it: at 10 µM.
In test [15] the target is Myosin light chain kinase, smooth muscle (Homo sapiens) (UniProt Q15746). As to conditions: at 1 µM.
Sequence of Myosin light chain kinase, smooth muscle (Homo sapiens) (Q15746 whole entry): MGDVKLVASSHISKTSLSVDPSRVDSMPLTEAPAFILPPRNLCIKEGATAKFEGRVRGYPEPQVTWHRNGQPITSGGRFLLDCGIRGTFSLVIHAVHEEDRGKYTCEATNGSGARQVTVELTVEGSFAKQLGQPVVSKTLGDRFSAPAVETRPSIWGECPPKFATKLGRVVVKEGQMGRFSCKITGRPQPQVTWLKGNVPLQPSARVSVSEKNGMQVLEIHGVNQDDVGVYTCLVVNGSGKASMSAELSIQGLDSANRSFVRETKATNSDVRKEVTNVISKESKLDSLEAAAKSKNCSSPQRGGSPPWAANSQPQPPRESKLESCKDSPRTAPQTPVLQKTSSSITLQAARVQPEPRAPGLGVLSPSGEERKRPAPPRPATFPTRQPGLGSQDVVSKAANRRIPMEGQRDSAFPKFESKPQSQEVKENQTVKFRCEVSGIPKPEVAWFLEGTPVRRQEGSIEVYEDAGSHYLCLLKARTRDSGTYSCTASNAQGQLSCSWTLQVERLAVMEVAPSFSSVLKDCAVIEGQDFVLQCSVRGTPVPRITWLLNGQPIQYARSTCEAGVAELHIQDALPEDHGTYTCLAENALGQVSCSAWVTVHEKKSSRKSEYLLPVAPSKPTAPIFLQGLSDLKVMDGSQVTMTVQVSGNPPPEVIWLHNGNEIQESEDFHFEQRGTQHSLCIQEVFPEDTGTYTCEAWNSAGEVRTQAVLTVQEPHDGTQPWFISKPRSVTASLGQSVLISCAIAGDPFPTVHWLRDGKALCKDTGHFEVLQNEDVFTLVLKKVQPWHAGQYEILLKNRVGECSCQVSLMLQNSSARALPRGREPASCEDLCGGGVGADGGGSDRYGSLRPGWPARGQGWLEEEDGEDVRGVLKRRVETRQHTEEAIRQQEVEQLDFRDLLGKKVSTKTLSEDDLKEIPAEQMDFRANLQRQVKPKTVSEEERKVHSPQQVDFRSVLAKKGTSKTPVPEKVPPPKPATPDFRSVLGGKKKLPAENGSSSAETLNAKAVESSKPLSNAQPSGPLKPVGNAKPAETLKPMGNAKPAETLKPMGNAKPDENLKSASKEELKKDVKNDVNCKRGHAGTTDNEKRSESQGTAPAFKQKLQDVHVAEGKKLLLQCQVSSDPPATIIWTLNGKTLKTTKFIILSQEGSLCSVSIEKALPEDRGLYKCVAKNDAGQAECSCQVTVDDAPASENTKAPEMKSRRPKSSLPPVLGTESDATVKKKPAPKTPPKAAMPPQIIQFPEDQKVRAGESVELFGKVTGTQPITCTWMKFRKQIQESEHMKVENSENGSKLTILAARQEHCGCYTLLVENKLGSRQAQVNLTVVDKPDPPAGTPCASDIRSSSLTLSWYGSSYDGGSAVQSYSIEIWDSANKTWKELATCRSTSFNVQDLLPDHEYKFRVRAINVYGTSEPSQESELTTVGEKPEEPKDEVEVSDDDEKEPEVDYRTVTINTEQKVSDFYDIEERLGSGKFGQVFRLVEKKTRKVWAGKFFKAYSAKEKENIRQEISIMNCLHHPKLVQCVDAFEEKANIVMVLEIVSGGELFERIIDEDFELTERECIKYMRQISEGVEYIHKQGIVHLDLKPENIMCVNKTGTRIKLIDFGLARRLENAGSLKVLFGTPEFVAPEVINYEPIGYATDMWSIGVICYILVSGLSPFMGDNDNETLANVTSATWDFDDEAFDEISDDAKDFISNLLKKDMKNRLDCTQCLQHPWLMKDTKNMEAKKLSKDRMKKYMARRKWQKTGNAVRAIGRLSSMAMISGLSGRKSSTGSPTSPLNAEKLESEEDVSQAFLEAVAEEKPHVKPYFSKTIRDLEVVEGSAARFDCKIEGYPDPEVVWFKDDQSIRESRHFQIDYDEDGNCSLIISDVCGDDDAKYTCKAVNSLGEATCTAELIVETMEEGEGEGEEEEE
Test [16] has the same target. The note with it: at 10 µM.
Test [17] addresses Mitogen-activated protein kinase kinase kinase 9 (Homo sapiens) (UniProt P80192). As to conditions: at 1 µM.
For test [18] the target is unchanged. As to conditions: at 10 µM.
The target of test [19] is Serine/threonine-protein kinase MRCK alpha (Homo sapiens) (UniProt Q5VT25). The note with it: at 1 µM.
For test [20] the target is unchanged. The note with it: at 10 µM.

Sequence of Serine/threonine-protein kinase MARK1 (Homo sapiens) (Q9P0L2 whole entry, looked up): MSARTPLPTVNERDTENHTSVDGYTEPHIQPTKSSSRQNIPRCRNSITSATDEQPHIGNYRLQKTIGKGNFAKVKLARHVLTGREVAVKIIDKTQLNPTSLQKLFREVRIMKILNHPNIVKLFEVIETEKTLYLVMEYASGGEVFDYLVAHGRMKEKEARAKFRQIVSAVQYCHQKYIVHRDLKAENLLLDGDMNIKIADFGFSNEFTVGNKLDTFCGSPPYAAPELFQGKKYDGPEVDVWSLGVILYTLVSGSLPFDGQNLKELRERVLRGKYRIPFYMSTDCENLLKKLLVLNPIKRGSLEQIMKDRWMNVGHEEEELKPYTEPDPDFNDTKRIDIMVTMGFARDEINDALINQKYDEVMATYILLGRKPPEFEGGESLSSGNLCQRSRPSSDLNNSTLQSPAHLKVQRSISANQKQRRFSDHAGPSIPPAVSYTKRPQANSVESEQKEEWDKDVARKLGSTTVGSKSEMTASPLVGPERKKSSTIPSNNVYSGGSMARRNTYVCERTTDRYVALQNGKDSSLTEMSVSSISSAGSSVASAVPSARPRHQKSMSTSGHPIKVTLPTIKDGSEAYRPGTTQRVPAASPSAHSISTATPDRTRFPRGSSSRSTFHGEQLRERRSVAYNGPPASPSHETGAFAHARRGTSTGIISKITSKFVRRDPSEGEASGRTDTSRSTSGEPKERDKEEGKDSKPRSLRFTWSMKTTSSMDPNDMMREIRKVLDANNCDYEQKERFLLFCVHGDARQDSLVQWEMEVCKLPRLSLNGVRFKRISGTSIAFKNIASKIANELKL

For the compound `O=C1Nc2cc(Br)ccc2/C1=C1/Nc2ccccc2/C1=N\O`, the residual activity was determined as 90% in [1]; 91% in test [2]; 21% in [3]; 19% in test [4]; 71% in test [5]; 107% in test [6]. The residual activity in [7] amounted to 34%; in test [8], 48%; in test [9], 91%; in test [10], 70%; in [11], 87%; in test [12], 65%. Besides, the residual activity in [13] was determined as 80%; in [14] it was 93%; in test [15], 25%; in test [16], 32%; in [17] it was 21%; in [18] it was 10%. Besides, the figures for the residual activity in test [19] and in test [20] were 141% and 103%, respectively.

In the case of `CO[C@H]1C[C@@H]2CC[C@@H](C)[C@@](O)(O2)C(=O)C(=O)N2CCCC[C@H]2C(=O)O[C@H]([C@H](C)C[C@@H]2CC[C@@H](O)[C@H](OC)C2)CC(=O)[C@H](C)/C=C(\C)[C@@H](O)[C@@H](OC)C(=O)[C@H](C)C[C@H](C)/C=C/C=C/C=C/1C`, the residual activity in [1] turned out to be 115%; in test [2], 133%; in [3] it was 78%; in test [4] it was 71%; in [5], 132%; in test [6], 97%. Further, the residual activity in test [7] came out at 88%; in test [8], 97%; in test [9] it was 81%; in test [10], 74%; in [11] it was 93%; in [12], 82%. Further, the residual activity in test [13] came to 102%; in test [14], 102%; in test [15], 75%; in test [16], 101%; in test [17], 91%; in test [18], 106%. For the same compound, the figures for the residual activity in test [19] and in [20] were 118% and 146%, respectively.

Consider `Cc1nc(-c2ccccc2)c(-c2ccncc2)o1`, for which the residual activity is 110% in [1]; 101% in test [2]; 97% in test [3]; 89% in [4]; 105% in test [5]; 106% in [6]. In addition, the residual activity in [7] worked out at 104%; in test [8] it was 89%; in test [9] it was 118%; in [10], 88%; in test [11], 99%; in test [12], 37%. The residual activity in test [13] was found to be 100%; in test [14], 103%; in [15], 106%; in [16], 88%; in test [17], 106%; in test [18] it was 102%. In addition, the residual activity worked out at 114% in test [19] and 129% in test [20].

Regarding `COc1ccc(CNc2nc(N(CCO)CCO)nc3c2ncn3C(C)C)cc1`, the residual activity was determined as 81% in [1]; 98% in test [2]; 85% in test [3]; 72% in [4]; 103% in [5]; 120% in test [6]. In addition, the residual activity in test [7] came out at 77%; in test [8], 38%; in [9] it was 103%; in [10], 92%; in [11], 102%; in test [12], 100%. For the same compound, the residual activity in [13] amounted to 86%; in test [14] it was 95%; in [15] it was 108%; in test [16], 68%; in [17], 82%; in test [18] it was 41%. For the same compound, the residual activity is 108% in [19] and 89% in [20].

As for `Cn1cnc2cc3c(Nc4cccc(Br)c4)ncnc3cc21`, the residual activity in test [1] was determined as 94%; in test [2], 87%; in test [3], 102%; in [4] it was 94%; in test [5], 91%; in test [6], 88%. For the same compound, the residual activity in test [7] amounted to 92%; in test [8] it was 103%; in [9], 103%; in test [10] it was 75%; in test [11], 83%; in test [12], 74%. Moreover, the residual activity in test [13] was 96%; in test [14], 74%; in test [15] it was 74%; in [16], 94%; in test [17] it was 64%; in test [18], 40%. Also, the residual activity in test [19] came out at 105%; in test [20], 87%.

As for `c1ccc2c(-c3ccncc3)c[nH]c2c1`, the residual activity was determined as 94% in [1]; 101% in [2]; 81% in test [3]; 77% in test [4]; 87% in test [5]; 75% in test [6]. For the same compound, the residual activity in test [7] turned out to be 91%; in test [8], 76%; in test [9], 85%; in test [10], 43%; in [11], 77%; in test [12], 93%. In addition, the residual activity in test [13] was 101%; in test [14], 94%; in test [15], 72%; in test [16], 66%; in test [17], 74%; in test [18], 60%.

Turning to `CO[C@@H]1[C@H](N(C)C(=O)c2ccccc2)C[C@H]2O[C@]1(C)n1c3ccccc3c3c4c(c5c6ccccc6n2c5c31)C(=O)NC4`, the residual activity in test [1] was 47%; in test [2], 37%; in test [3], 1%; in [4], 0%; in test [5], 74%; in test [6], 56%. Moreover, the residual activity stood at 5% in test [7]; 2% in [8]; 52% in [9]; 18% in [10]; 52% in test [11]; 58% in test [12]. Moreover, the residual activity in [13] turned out to be 111%; in test [14], 135%; in [15] it was 13%; in [16] it was 10%; in test [17] it was 1%; in [18], 1%. In addition, the residual activity turned out to be 93% in test [19] and 102% in [20].

These data come from ChEMBL document CHEMBL2218924, “A broad activity screen in support of a chemogenomic map for kinase signalling research and drug discovery” (Biochem J, 2013).
